According to PubChem BioAssay AID1745847 (National Center for Advancing Translational Sciences (NCATS), 2022):
The whole screen tested about 2,100 compounds, of which about 670 (32%) were called active. Roughly 50% stayed inconclusive and do not appear here. This is one part of the list. Unmarked numbers belong to inactive results. The call rests on the fitted dose curve; in most records, active means well fitted inhibition curve with a large enough effect; inconclusive means small, poorly fitted or top-dose-only effect; inactive means no such curve, though single readings can be large or run the other way.

Test: CMV-Luciferase Counterscreen for Inhibitors of ATXN expression; further: nearly all actives have a fitted effect of over 55% in size
Details: HEK-293 CMV-luciferase reporter, luminescence, 24 h; series mostly up to 57.5 µM
On the % scale 0 is the no-effect control and ±100 the full control effect; potency means the concentration at half of the fitted maximal effect.

Row | SMILES | activity change, negative = inhibition | Potency
1 | COc1cc2cc(C(=O)NC(C)c3cccc4ccccc34)c(N)nc2cc1OC (centres undefined) | -29.5% [at 11.4 µM] | –
2 | O=C(Nc1nc(NC(=O)c2ccco2)n(-c2ccccc2)n1)c1ccccc1 | – | 6.31 µM (active)
3 | CN(C)CCCNc1nc2cc(-c3ccc(F)cc3)sc2c(=O)n1C | – | inactive
4 | O=S(=O)([N-]c1nc2ccccc2nc1-[n+]1ccc(Cc2ccccc2)cc1)c1ccc(Br)s1 | – | 14.1 µM (active)
5 | Cc1ccc(-n2c(-c3ccccc3)c[n+]3c2CCc2ccccc2-3)c(C)c1 | – | 0.794 µM (active)
6 | O=C(N/N=C/c1c(O)n(Cc2ccccc2)c(=O)c2ccccc12)c1cccnc1 | – | 12.6 µM (active)
7 | CN(C)C(=O)c1cccc(-c2cnc3c(NC=O)cc(-c4ccccc4N(C)C)cn23)c1 | -27.7% [at 11.4 µM] | –
8 | Cc1ccc(NC(=O)c2cnc(N3CCN(c4ccccn4)CC3)c3ccccc23)c(Br)c1 | – | 14.1 µM (active)
9 | CCn1c(CCC(=O)Nc2nc3c(s2)CCCC3)nc2cc(S(=O)(=O)N(C)C)ccc21 | 4.42% [at 11.4 µM] | –
10 | CCCCSc1nc(C)cc(SCC(=O)N/N=C/c2cccc(OC)c2O)n1 | – | 1 µM (active)
11 | COc1ccc(S(=O)(=O)Nc2ccc(F)cc2)cc1N(C)S(=O)(=O)c1ccc(Cl)cc1 | – | 10 µM (active)
12 | CCCN(CCC)S(=O)(=O)c1ccc(C(=O)Nc2nnc(-c3cc(OC)cc(OC)c3)o2)cc1 | – | 0.794 µM (active)
13 | O=C(Nc1nc2cc(Cl)ccc2s1)C1CCCN(S(=O)(=O)c2cccc3cccnc23)C1 (centres undefined) | – | 25.1 µM (active)
14 | O=C(Nc1nnc(-c2ccc(F)cc2)o1)c1cc(Cl)sc1Cl | – | 10 µM (active)
15 | COc1cnc(-c2ccccn2)nc1NC(C)C | – | 8.91 µM (active)
16 | NC(c1ccccc1)c1csc(NC(=O)Nc2ccccc2Oc2ccccc2)n1 (centres undefined) | -22.9% [at 11.4 µM] | –
17 | Cc1nnc(SCC(N)=O)n1CC1CCCO1 (centres undefined) | – | inactive
18 | Cn1c(NCCN2CCCC2)nc2cc(-c3ccsc3)sc2c1=O | – | inactive
19 | CCCCCc1ccc(OCCCC[n+]2cccc(C)c2)c(CCCCC)c1 | – | 4.47 µM (active)
20 | COc1ccc(NC(=S)N(CCCN2CCOCC2)Cc2cn(C)c3ccccc23)cc1 | – | inactive

Row | SMILES | activity change, negative = inhibition | Potency
21 | COc1ccccc1C(=O)Nc1nc(-c2ccc(S(=O)(=O)N3CCOCC3)cc2)cs1 | – | 1.58 µM (active)
22 | CCc1ccc(/C=C/C(=O)c2cc(Br)ccc(=O)c2O)cc1 | – | inactive
23 | NC(c1csc(Nc2nccc(C(F)(F)F)n2)n1)C1CCCCC1 (centres undefined) | 13.2% [at 11.4 µM] | –
24 | Cc1cc(C)c(C(=O)N2CCCC(N3CCN(c4cccc(C(F)(F)F)c4)CC3)C2)o1 (centres undefined) | – | 3.55 µM (active)
25 | CC(=O)NC(c1ccco1)c1cc(Cl)c2cccnc2c1O (centres undefined) | – | 7.94 µM (active)
26 | COc1ccc(/C=C/C(=O)c2cc3cccc(OC)c3oc2=O)cc1 | – | inactive
27 | NC(=O)c1cc([N+](=O)[O-])ccc1NCc1ccc(N)cc1 | – | 6.31 µM (active)
28 | Fc1ccc2[nH]c3c(NCc4ccccc4)ncnc3c2c1 | – | 0.631 µM (active)
29 | NC(Cc1ccc(Cl)cc1)c1csc(Nc2nccc(C(F)(F)F)n2)n1 (centres undefined) | – | inactive
30 | Cn1c(SCC(=O)Nc2cc(Cl)cc(Cl)c2)nnc1-c1ccc2nonc2c1 | -10.7% [at 11.4 µM] | –
31 | O=C(c1ccc2c(c1)OCO2)N(Cc1cccs1)C1(C(=O)NC2CCCCC2)CCCCC1 | – | 28.2 µM (active)
32 | CCCCC1C(=O)CC[C@H]2[C@@H]1CC(=O)[C@@H]2C/C=C\CCCC(=O)O (some centres undefined) | 4.23% [at 11.4 µM] | –
33 | COc1ccc(Cc2nnc(N/N=C/c3ccccc3O)[nH]c2=O)cc1OC | – | 1.41 µM (active)
34 | O=C(CCN1CCN(c2ccccc2)CC1)N/N=C/c1ccccc1O | – | 0.501 µM (active)
35 | CCOC(=O)c1c(-c2ccccc2)oc2cc(CN(C)C)c(O)c(CN(C)C)c12 | – | 8.91 µM (active)
36 | CC(C)CC(NC(=O)c1ccc(Cl)cc1)C(=O)OCC(=O)c1ccc2c(c1)NC(=O)CO2 (centres undefined) | – | 22.4 µM (active)
37 | O=C(CCCN1C(=O)S/C(=C\c2ccccc2)C1=O)NNC(=O)c1ccccc1O | – | 2.24 µM (active)
38 | COc1ccc(C2CC(c3cccc(C(F)(F)F)c3)=NN2c2ccc(S(N)(=O)=O)cc2)cc1 (centres undefined) | -28.1% [at 11.4 µM] | –
39 | COc1ccc(CN(C)C(=O)c2cccc(NC(=O)CC3SC(N4CCCCC4)=NC3=O)c2)c(OC)c1 (centres undefined) | – | 10 µM (active)
40 | Cc1csc(NC(=O)COCC(=O)O)c1-c1nc2ccccc2s1 | – | inactive

Row | SMILES | activity change, negative = inhibition | Potency
41 | O=C(c1ccoc1)N1CCN(c2cc(-c3cccnc3)nc3cc(-c4cccc(Cl)c4)nn23)CC1 | – | 28.2 µM (active)
42 | COc1ccccc1N(CC(=O)N/N=C(\C)c1ccccc1O)S(=O)(=O)c1ccc(C)cc1 | – | 11.2 µM (active)
43 | COc1c(C)cccc1C(=O)Nc1ccc(N2CCN(C(=O)c3ccccc3C)CC2)cc1 | – | 15.8 µM (active)
44 | CNC(=O)c1sc(N2N=C3/C(=C/c4ccccc4)CCCC3C2c2ccccc2)nc1C (centres undefined) | – | 7.94 µM (active)
45 | COc1cccc2c1C(CO)N1C(C#N)C3CC(C(=O)O)C(C1C2)N3C (centres undefined) | – | inactive
46 | Cc1cc(C(=O)N/N=C/c2cc(Br)cc([N+](=O)[O-])c2O)c2ccccc2n1 | – | 3.55 µM (active)
47 | Cc1ccc(C(C)C)c(OCc2ccc(C(=O)N/N=C/c3cccc(O)c3O)cc2)c1 | – | 2.82 µM (active)
48 | O=c1c2ccccc2sc2nc(CCl)nn12 | -24% [at 11.4 µM] | –
49 | O=C(N/N=C/c1ccc(O)cc1O)c1ccncc1 | – | 3.98 µM (active)
50 | O=C(CP(=O)(c1ccccc1)c1ccccc1)N/N=C/c1cc(Br)cc(Br)c1O | – | 1.78 µM (active)
51 | NC(=O)CC(NC(=O)Cc1ccc(Br)cc1)c1ccc(NC2CCCC2)c([N+](=O)[O-])c1 (centres undefined) | – | 3.16 µM (active)
52 | Cc1nn(C)c(C)c1NC(=O)CSc1nc(Cc2ccccc2)nc2c1cnn2-c1ccccc1 | -7.1% [at 11.4 µM] | –
53 | Cc1cc2sc3ccc(C#CC4(O)CCCCC4)cc3c(=O)c2cc1C | – | 0.0316 µM (active)
54 | C/C(=N\NC(=O)C(C)n1nc(C)c([N+](=O)[O-])c1C)c1ccccc1O (centres undefined) | – | 2.51 µM (active)
55 | CCN1CCN(C(c2ccc(C(F)(F)F)cc2)c2ccc3cccnc3c2O)CC1 (centres undefined) | – | 14.1 µM (active)
56 | O=C1C=C(Nc2ccccc2O)c2ccccc2C1=O | – | 10 µM (active)
57 | O=C(N/N=C\c1c(O)ccc2ccccc12)c1cncc(Br)c1 | – | 0.282 µM (active)
58 | COCc1ccc(CN2CCC(C(=O)Nc3cccc(-c4cccc(Cl)c4)c3)CC2)o1 | – | 14.1 µM (active)
59 | Cc1ccccc1C(=O)N/N=C/c1ccc([N+](=O)[O-])s1 | – | 11.2 µM (active)
